Sampled rows, rich in hits. Any-hit rate of the full collection: about 7.9%.
MCF10A rerep = DNA re-replication induction in MCF 10a cells; MCF 10A DNA re-replication, Hoechst nuclear intensity, 48 h; Potency, µM (highest dose often 46.1 µM), hits mostly activators; actives 2.9% (n = 350,000); AID 624296; also: nearly all actives have a fitted effect of over 50% in size
HT1080 IDH1KD tx = toxicity to HT-1080 IDH1 knockdown cells (counter line); HT-1080 IDH1 knockdown viability, ATP luminescence, 48 h; Potency, µM (series often up to 46.1 µM), most hits filed as cytotoxic; actives 2% (n = 360,000); AID 686971
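Knockdown cells (IDH1KD HT-1080) received compounds 2 h after plating at 750 cells/well and were kept 48 h at 37 °C in 5% FBS RPMI. A CellTiter-Glo luminescence read gave % activity for curve fitting.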
KB-V1 cytotox = kills drug-selected multidrug resistant KB-V1 cells; KB-V1 MDR cells viability, CellTiter-Glo, 72 h; actives 3.4% (n = 400,000); Potency, µM (highest dose often 46.1 µM), most hits filed as cytotoxic; also: nearly all actives have a fitted effect of over 60% in size
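Luminescent ATP read-out (CellTiter-Glo, 10 min) measures survival of drug-selected KB-V1 MDR cells after 72 h, 37 degrees C compound exposure. Medium: phenol-red-free DMEM, 10% FBS. Values from fitted concentration-response curves.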
SW480 rerep = DNA re-replication induction in SW480 cells; actives 1.8% (n = 340,000); AID 624297; SW480 DNA re-replication, Hoechst DNA content imaging, 48 h; Potency, µM (series often up to 46.1 µM), hits mostly activators; also: nearly all actives have a fitted effect of over 55% in size
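Image-based read-out: total Hoechst fluorescence of nuclei (405 nm excitation, 500-530 nm emission), with hits raising the fraction of high-intensity nuclei. SW480 colon cells incubated 48 hr with compounds at 37 C.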
KB-3-1 cytotox = kills parental KB-3-1 adenocarcinoma cells; KB-3-1 viability, CellTiter-Glo ATP luminescence, 72 h; Potency, µM (highest dose often 46.1 µM), usual class: cytotoxic; actives 1.4% (n = 400,000); also: nearly all actives have a fitted effect of over 60% in size
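Cells are dispensed, compounds pinned in, plates held at 37 °C for 72 h, then CellTiter-Glo is added and luminescence read after 10 minutes. Cell line: parental KB-3-1 in phenol-red-free DMEM, 10% FBS.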
HT1080-NT tox = kills 2HG-producing HT-1080-NT fibrosarcoma cells. HT-1080-NT fibrosarcoma viability, CellTiter-Glo ATP luminescence, 48 h. Potency, µM (series often up to 46.1 µM), actives largely listed as cytotoxic. actives 1.6% (n = 360,000);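 also: NT is the 2HG producing partner of a matched IDH1 knockdown line; nearly all actives have a fitted effect of over 55% in size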
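Compounds were tested in concentration-response format on HT-1080-NT cells for 48 hours at 37 degrees C. Cell viability came from CellTiter-Glo luminescence; curves were classified by r2, response magnitude and activity.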
Hits are given with their value; i = inactive; ? = inconclusive; nt = not tested or not shown; [ ] = remark or other dose. Calls follow the shape of the dose curve; as a rule, active = well fitted curve in the direction sought with a large enough effect; inconclusive = small, poorly fitted or top-dose-only effect, or another doubt; inactive = no such curve, though single readings can be large; an effect the other way counts as inactive or inconclusive.

SMILES | MCF10A rerep | HT1080 IDH1KD tx | KB-V1 cytotox | SW480 rerep | KB-3-1 cytotox | HT1080-NT tox
O=C(C1=C[C@@H](C2CCCCC2)C[C@@H](OCc2ccc(CO)cc2)O1)N1CCOCC1 | i | i | i | 0.18µM | i | i
Cc1cc(N2CCOCC2)nc2ccc(NC(=S)NC(C)C)cc12 | 23µM | i | i | i | i | i
COc1ccc(NC(=O)c2cc(-c3ccc(OC)c(OC)c3)nc3ccccc23)c(OC)c1 | ? | i | ? | i | ? | i
CC1Cc2ccccc2N1CC(=O)Nc1cc(S(=O)(=O)N2CCOCC2)ccc1Cl (stereo not given) | nt | i | ? | nt | i | i
COc1ccc(C(=O)N2CCCC(CCC(=O)N3CCN(c4ccccn4)CC3)C2)cc1 (stereo not given) | i | i | 13µM | i | i | i
CCCCCCOc1ccc(/C(C)=N/NC2=NCCN2)cc1[N+](=O)[O-] | ? | i | i | i | i | i
Cc1cc(F)ccc1NC(=O)C1CCN(C(=O)Nc2ccccc2)CC1 | ? | i | i | i | i | i
CCCCOC(=O)c1c(C)oc2ccc(NS(=O)(=O)c3ccc4c5c(cccc35)C(=O)N4)cc12 | ? | i | 14.6µM | i | ? | i
CCC(=O)N1CCc2cc(S(=O)(=O)NCCC(=O)NC(C)c3ccccc3)ccc21 (stereo not given) | nt | nt | i | nt | i | nt
Cc1ccc(-n2[nH]c(C)c(/C=N/Nc3ccc([N+](=O)[O-])cc3[N+](=O)[O-])c2=O)cc1C | 14.6µM | 20.6µM | 13µM | i | ? | ?
COC(=O)CSc1ncc2c(n1)-c1ccccc1N(Cc1cccc(F)c1)S2(=O)=O | nt | nt | i | nt | i | nt
O=C(O)CN1C(=O)C=CC1=O | nt | i | i | nt | i | i
Cc1ccc(NC(=O)Nc2c[nH]c(=O)[nH]c2=O)c(Cl)c1 | nt | nt | i | nt | i | nt
Cn1c(SCC(=O)Nc2ccccc2-c2ccccc2)nnc1-c1ccco1 | i | i | 18µM | ? | i | i
COc1cc2c(cc1OC)CN(CC(=O)Nc1ccc(C)c(S(=O)(=O)N3CCOCC3)c1)CC2 | i | i | i | i | i | i
COc1ccc2cc(/C=N/NC(=O)c3ccc(CN(c4cccc(Cl)c4Cl)S(C)(=O)=O)cc3)c(Cl)nc2c1 | ? | ? | ? | i | 2.59µM | ?
CC(C)(O)C#Cc1ccc(C(=O)N2CCCC(CNS(=O)(=O)c3cccs3)C2)o1 (stereo not given) | i | i | i | 21µM | i | i
O=C(C1=C[C@@H](c2coc3ccccc3c2=O)C[C@@H](OCc2ccc(CO)cc2)O1)N1CCCCCCC1 | 1.3µM | i | i | i[9.22 µM] | i | i
O=C(c1ccc(Cn2c(=O)[nH]c3ccccc3c2=O)cc1)N1CCN(c2ccc(Cl)cc2)CC1 | i | ? | 21µM | i | ? | ?
Cc1ccc(NC(=S)N(CCCN2CCCC2)Cc2cccn2Cc2ccc(Cl)cc2)cc1C | ? | i | i | i | ? | i
CC(C(=O)N=Nc1c(O)[nH]c2ccccc12)n1cnc2ccccc2c1=O (stereo not given) | ? | i | 18.4µM | ? | i | i
CN(C)S(=O)(=O)c1cccc(NC(=S)Nc2cc(Cl)cc(Cl)c2)c1 | i | i | 18µM | i | ? | i
O=C(Nc1cccc(C(=O)OCc2cc(=O)n3nc(C4CC4)sc3n2)c1)c1cccc(F)c1 | nt | nt | ? | nt | i | nt
CSc1nnc(NC(=O)c2nc(S(=O)(=O)Cc3ccccc3F)ncc2Cl)s1 | ? | 21µM | ? | ? | ? | ?
Cc1ccc(Nc2nc(CSc3nnnn3-c3ccccc3)cs2)cc1 | i | i | 14.6µM | i | ? | i
SMILES | MCF10A rerep | HT1080 IDH1KD tx | KB-V1 cytotox | SW480 rerep | KB-3-1 cytotox | HT1080-NT tox
CC(OC(=O)/C(C#N)=C/c1ccc(N(C)C)cc1)C(=O)N(C)c1ccccc1 (stereo not given) | ? | i | 18µM | i | i | i
Cc1ccc(-c2csc3nc[nH]c(=S)c23)cc1C | ? | 21µM | 13µM | ? | ? | ?
CCc1ccc(S(=O)(=O)c2cn(Cc3ccccc3)c3cc(N4CCCC4)c(F)cc3c2=O)cc1 | nt | nt | i | nt | i | nt
COc1ccc(NCc2ccccc2[N+](=O)[O-])cc1OC | ? | i | 21µM | i | i | i
COc1ccc(C=NNC(=S)Nc2ccc(F)cc2)cc1OC | i | i | i | i | i | i
Cc1ccc(C)c(Cn2c(=O)n(CCCC(=O)NCc3ccco3)c(=O)c3sccc32)c1 | 13µM | 9.2µM | ? | ? | 5.8µM | ?
O=S(=O)(c1ccccc1F)N1CCN(c2nc(-c3cccs3)nc3ccccc23)CC1 | nt | i | i | nt | ? | i
CCNC(=O)CCSc1nnc(-c2ccc(O)cc2)o1 | nt | nt | i | nt | i | nt
CCOc1ccc2c(c1)sc1nc(=O)n(-c3ccc(Cl)c(Cl)c3)c(=O)n12 | nt | nt | i | nt | i | nt

Assay outcomes from PubChem BioAssay.
